This is part of a sample that, as a whole, favours compounds with a hit. Of some 83,000 tested, about 20% had one in any assay.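 Compound tested at a single concentration for 48 hours in 96-well plates; a percent growth value below 10 was scored as active.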 The source made the active and inactive calls.
What follows are compounds tested on HL-60(TB) leukemia (assay: NCI-60 one-dose screen, 48 h (100 = growth as untreated, 0 = no growth, -100 = all killed)). Details: 10 µM unless noted.
In the case of `C#CCOc1cccc(Nc2c(Cl)c(CCl)nc3ccc(Oc4ccccc4)cc23)c1`, the growth is reported as 41.4% (inactive).
In the case of `NC(=O)NN=C(C1CC1)C1CC1`, the growth is reported as 62.2% (inactive).
`C/C(=N\Nc1cc(C)c2cc(C)ccc2n1)c1ccccn1` was tested, and the growth was -54.9% (active).
For `Nc1ccc(F)c(Cl)c1F`, the growth was 95.6% (inactive).
For `CC(=O)Nc1cc(C)ccc1C`, the growth was 100% (inactive).
In the case of `CCCCCCc1cc2cc(-c3nc4ccccc4[nH]3)c(=Nc3ccccc3C)oc2cc1O`, the growth is reported as 12.2% (inactive).
In the case of `CCN(CC)c1cc2oc3cc(N)cc(=N)c-3nc2cc1C`, the growth is reported as -15.2% (active).
With `COc1cccc(/C=N/C(=S)NC2(C)C3CCC(C3)C2(C)C)c1O` (stereo unspecified) the growth was 75.5% (inactive).
With `O=C1c2cccc3cccc(c23)C(=O)N1N1C(=O)c2cccc3c(N4CCNCC4)ccc(c23)C1=O` the growth was 64.7% (inactive).
`ClCC#CCSc1ncnc2c1ncn2CC#CCCl` was tested, and the growth was 8.79% (active).
For `CN1CCN(CC(=O)Nc2ccc(-c3nc4ccccc4s3)cc2)CC1`, the growth was 96.4% (inactive).
In the case of `CC1Cc2cc(F)ccc2-n2cccc21` (stereo unspecified), the growth is reported as 111% (inactive).
With `CC([C@H]1CCC2C3CCC4C(=O)C(NC=O)=CC[C@]4(C)C3CC[C@@]21C)N(C)C` (stereo partly specified) the growth was 1.54% (active).
`O=C1N(c2ccccc2)C(=S)N[C@]12[C@H](c1ccccc1)C1CCCN1[C@]21C(=O)NC2C=CC(Cl)=C[C@H]21` (stereo partly specified) was tested, and the growth was 81.5% (inactive).
`Clc1nc(N2CCC[N+]3(CC2)CC[N+]2(CCCNCC2)CC3)nc(N2CCC[N+]3(CC2)CC[N+]2(CCCNCC2)CC3)n1` (stereo unspecified) was tested, and the growth was 97% (inactive).
In the case of `O=C(CSc1nccc(Nc2cccc3ccccc23)n1)c1ccc(Cl)cc1`, the growth is reported as 99.2% (inactive).
